SMN2 splice up – enhancers of SMN2 splice variant expression; HEK293 SMN2-luciferase splicing reporter, luminescence, 30-36 h; Potency, µM (top dose mostly 46.1 µM), for the others: at the highest dose activity change, positive = activation, most hits filed as activators; actives 2.8% (n = 210,000); further: % of control where 0% means no effect; nearly all actives have a fitted effect of over 55% in size
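qHTS luciferase splicing reporter: luminescence rises when SMN2 exon 7 is included in transfected HEK293 cells. Compound exposure lasted 30-36 h at 37C, with 4.5 mM final sodium butyrate as control, followed by a ONE-Glo read.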
NPC1 prom act – activators of NPC1 promoter | Huh7 NPC1 promoter luciferase reporter, 24 h | Potency, µM (top dose mostly 9.22 µM), for inactives: top-dose activation, usual class: activators | actives 2.4% (n = 320,000); further: % of control where 0% means no effect; nearly all actives have a fitted effect of over 60% in size
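Luminescence from an NPC1 promoter-driven luciferase reporter in stably transfected Huh7 cells was measured after 24 h compound treatment at 37 °C, followed by 10 min ambient incubation with luciferase detection reagent.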
ELG1 repair inh – ELG1-dependent DNA repair inhibition. HEK293T ELG1-luciferase reporter, luminescence, 16 h; DNA damage induced by 5-fluorouridine. Potency, µM (doses to about 46.1 µM), without a hit: at the top dose activity change, negative = inhibition, most hits filed as inhibitors. actives 2.3% (n = 330,000). AID 504467; further: on the % scale 0 is the no-effect control and ±100 the full control effect; nearly all actives have a fitted effect of over 55% in size
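Reporter activity after DNA damage by 5-fluorouridine is monitored. Compound-treated cells incubate 16 hr at 37 °C, then ONE-Glo is added for 30 min before luminescence reading.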
FLuc counter – inhibits or activates purified firefly luciferase, miR-21 counter-screen; purified FLuc, Km substrates, luminescence inhibition; Potency, µM (top dose mostly 57.5 µM), without a hit: top-dose activity change, negative = inhibition, usual class: inhibitors; actives 6.9% (n = 360,000); AID 588342;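 further: plate controls were vehicle for no effect and reference inhibitor for full effect; nearly all actives have a fitted effect of over 55% in size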
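Purified P. pyralis luciferase, 10 nM final, with Km-level 10 uM D-luciferin and 10 uM ATP in 50 mM Tris acetate pH 7.5, 10 mM Mg acetate, 0.01% Tween-20, 0.05% BSA; 6-point qHTS titration about 60 µM downward; luminescence read.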
ELG1 genotoxic – inducers of genotoxicity in HEK293T ELG1-luciferase cells; Potency, µM (series often up to 46 µM), for inactives: at the highest dose activity change, positive = activation, usual class: activators; actives 1.3% (n = 330,000); HEK293T ELG1-luciferase reporter, luminescence, 16 h; further: % of control where 0% means no effect; nearly all actives have a fitted effect of over 60% in size
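HEK293T cells expressing luciferase-tagged ELG1 were treated with compound or DMSO for 16 hr at 37°C. Luciferase activity was then read after 30 min with ONE-Glo at room temperature; rising signal flags genetic stress.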
Rab9 promoter act – activators of Rab9 promoter | Huh7 Rab9 promoter-luciferase reporter, luminescence, 24 h | Potency, µM (top dose mostly 9.22 µM), for inactives: at the top dose activation, negative = inhibition, hits mostly activators | actives 2.8% (n = 320,000) | AID 485297; further: % of control where 0% means no effect; nearly all actives have a fitted effect of over 60% in size
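Cells were plated at 1500 per well in reduced-serum medium with 10% FBS and left 2 h. Compound in DMSO was then added for 24 h at 37 °C. Reporter signal was read by luminescence after 10 min with luciferase detection reagent.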
ELG1 FLuc counter – luciferase inhibition in cell-free luciferin readout for ELG1 hits; shares compounds with ELG1 repair inh; cell-free firefly luciferase luminescence counter-screen, ViewLux; Potency, µM (top dose mostly 46.1 µM), without a hit: at the highest dose activity change, negative = inhibition, most hits filed as inhibitors; actives 3% (n = 350); further: on the % scale 0 is the no-effect control and ±100 the full control effect
ELG1 Luc conf – human ELG1 repair inhibition, luciferase-tagged ELG1 confirmation; actives 68% (n = 670); HEK293T ELG1-luciferase levels, luminescence; cells co-treated with 5-fluorouridine; AID 624248; Potency, µM (highest dose often 46.1 µM), for inactives: top-dose activity change, negative = inhibition, usual class: inhibitors; shares compounds with ELG1 repair inh; further: on the % scale 0 is the no-effect control and ±100 the full control effect; nearly all actives have a fitted effect of over 55% in size
Target sequence (Q96QE3 whole entry, looked up): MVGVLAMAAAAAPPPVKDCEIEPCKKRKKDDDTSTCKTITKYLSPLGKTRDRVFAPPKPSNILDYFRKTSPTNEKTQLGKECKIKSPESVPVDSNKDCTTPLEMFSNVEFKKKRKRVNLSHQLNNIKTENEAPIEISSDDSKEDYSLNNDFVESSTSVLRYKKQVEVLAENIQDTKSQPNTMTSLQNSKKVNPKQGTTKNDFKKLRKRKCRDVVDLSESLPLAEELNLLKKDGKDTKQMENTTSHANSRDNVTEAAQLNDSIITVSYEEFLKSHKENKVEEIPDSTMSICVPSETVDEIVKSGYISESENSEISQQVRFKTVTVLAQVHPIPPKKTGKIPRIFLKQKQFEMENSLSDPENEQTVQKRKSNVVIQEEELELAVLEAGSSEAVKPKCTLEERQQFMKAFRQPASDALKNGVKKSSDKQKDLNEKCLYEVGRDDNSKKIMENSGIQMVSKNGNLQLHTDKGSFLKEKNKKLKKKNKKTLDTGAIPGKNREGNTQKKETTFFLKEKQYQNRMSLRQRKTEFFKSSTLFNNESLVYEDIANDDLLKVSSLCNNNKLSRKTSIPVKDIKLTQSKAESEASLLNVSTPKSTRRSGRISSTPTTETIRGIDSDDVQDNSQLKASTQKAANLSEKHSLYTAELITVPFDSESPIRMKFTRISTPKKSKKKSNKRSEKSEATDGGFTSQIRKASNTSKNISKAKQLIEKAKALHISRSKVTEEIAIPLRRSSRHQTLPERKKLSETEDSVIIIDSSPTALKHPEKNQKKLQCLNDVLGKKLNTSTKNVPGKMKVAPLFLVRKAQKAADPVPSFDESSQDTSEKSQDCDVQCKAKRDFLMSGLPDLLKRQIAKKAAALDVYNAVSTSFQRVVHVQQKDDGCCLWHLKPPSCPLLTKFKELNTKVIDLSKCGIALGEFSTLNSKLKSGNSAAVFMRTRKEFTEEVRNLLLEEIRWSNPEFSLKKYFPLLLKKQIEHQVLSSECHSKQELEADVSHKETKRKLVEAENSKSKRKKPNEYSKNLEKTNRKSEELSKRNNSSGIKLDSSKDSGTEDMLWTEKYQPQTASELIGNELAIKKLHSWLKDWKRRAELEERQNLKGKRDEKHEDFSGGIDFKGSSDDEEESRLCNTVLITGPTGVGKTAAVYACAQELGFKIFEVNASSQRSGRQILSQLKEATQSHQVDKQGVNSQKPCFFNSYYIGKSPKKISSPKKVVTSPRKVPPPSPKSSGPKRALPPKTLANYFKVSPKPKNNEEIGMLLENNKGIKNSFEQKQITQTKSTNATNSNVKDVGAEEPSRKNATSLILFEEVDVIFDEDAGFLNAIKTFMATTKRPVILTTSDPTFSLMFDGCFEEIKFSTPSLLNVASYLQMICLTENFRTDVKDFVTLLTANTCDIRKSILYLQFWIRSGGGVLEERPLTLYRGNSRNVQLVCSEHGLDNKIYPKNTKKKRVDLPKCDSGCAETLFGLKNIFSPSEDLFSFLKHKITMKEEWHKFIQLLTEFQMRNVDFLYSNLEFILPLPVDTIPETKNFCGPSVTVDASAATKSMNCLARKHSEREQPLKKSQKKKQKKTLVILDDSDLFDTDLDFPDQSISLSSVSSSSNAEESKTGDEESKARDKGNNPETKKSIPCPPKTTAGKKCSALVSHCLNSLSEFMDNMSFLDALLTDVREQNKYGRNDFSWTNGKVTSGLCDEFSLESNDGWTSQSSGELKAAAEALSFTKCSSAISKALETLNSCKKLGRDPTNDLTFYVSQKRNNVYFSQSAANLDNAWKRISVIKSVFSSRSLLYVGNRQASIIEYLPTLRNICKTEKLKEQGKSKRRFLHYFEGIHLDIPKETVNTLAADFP
ELG1-Luc MMS – confirmation of human ELG1 repair inhibitors, MMS stimulated; actives 53% (n = 670); Potency, µM (doses to about 46.1 µM), for the others: top-dose activity change, negative = inhibition, most hits filed as inhibitors; shares compounds with ELG1 repair inh; HEK293T luciferase-tagged ELG1 level, MMS stimulated; further: on the % scale 0 is the no-effect control and ±100 the full control effect; nearly all actives have a fitted effect of over 60% in size
ELG1 5FU viab – confirmation of ELG1 repair inhibitors: viability with 5FU; shares compounds with ELG1 repair inh; cell viability with 5-FU, ELG1-dependent repair; Potency, µM (highest dose often 46.1 µM), for inactives: at the highest dose activity change, negative = viability loss, hits mostly cytotoxic; 670 tested, under 10 active;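 further: ELG1-luc HEK293T cells cotreated with 5-fluorouridine at 10 µM final; viability measured 16 h after compound addition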
ELG1 MMS viab – confirmation of ELG1 repair inhibitors: viability with MMS; shares compounds with ELG1 repair inh; Cell viability with MMS, ELG1-dependent DNA repair; Potency, µM (titrated, usually from 46.1 µM), for the others: at the highest dose activity change, negative = viability loss, most hits filed as cytotoxic; actives 33% (n = 670); AID 624251;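 further: ELG1-luc HEK293T cells co-treated with 10 µM MMS; viability read 16 h after compound addition; on the % scale 0 is the no-effect control and ±100 the full control effect; nearly all actives have a fitted effect of over 60% in size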
Cell viab unstim – counter-screen for ELG1 repair inhibitors: unstimulated cell viability; shares compounds with ELG1 repair inh; cell viability counter-screen, unstimulated, luminescence; Potency, µM (top dose mostly 45.9 µM), without a hit: at the top dose activity change, negative = loss of viability, actives largely listed as cytotoxic; actives 8% (n = 900); AID 624252;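 further: compound exposure lasted 16 hours before reading; on the % scale 0 is the no-effect control and ±100 the full control effect; nearly all actives have a fitted effect of over 55% in size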
FLuc biochem – inhibits purified firefly luciferase, counter-screen for ELG1 hits; AID 624253; actives 10% (n = 350); Potency, µM (titrated, usually from 57.5 µM), for the others: at the top dose activity, negative = inhibition, hits mostly inhibitors; purified firefly luciferase, luminescence counter-screen; shares compounds with ELG1 repair inh; further: on the % scale 0 is the no-effect control and ±100 the full control effect
Starred values were filed as active, the others as inactive; u = inconclusive; x = no result shown. Only some compounds are listed: those with a hit (about 9.4% of all), similar ones and a draw of the others. The call rests on the fitted dose curve; in most records, active means well fitted curve in the direction sought with a large enough effect; inconclusive means small, poorly fitted or top-dose-only effect, or another doubt; inactive means no such curve, though single readings can be large; an effect the other way counts as inactive or inconclusive. Potency means the concentration at half of the fitted maximal effect.

SMILES	SMN2 splice up	NPC1 prom act	ELG1 repair inh	FLuc counter	ELG1 genotoxic	Rab9 promoter act	ELG1 Luc conf	ELG1-Luc MMS	ELG1 5FU viab	ELG1 MMS viab	Cell viab unstim	others
CC(CNC(=O)CN1C(=O)COc2ccc(S(=O)(=O)N3CCCCCC3)cc21)c1ccccc1 (centres undefined)	x	x	x	-9%	x	x	x	x	x	x	x
COc1ccc(NC(=O)Nc2nnc(N3CCCCCC3)s2)c(OC)c1	x	x	x	-1%	x	x	x	x	x	x	x
COc1ccc(Cl)cc1NC(=O)CN(c1cccc(C)c1C)S(C)(=O)=O	-2%	x	x	3%	x	x	x	x	x	x	x
COc1ccc2cc3c(N)nn(C(=O)c4ccc(F)cc4)c3nc2c1	x	15%	4.1µM*	-7%	-8%	1%	2.5µM*	4.4µM*	8%	5%	-4%
Cc1cccc(-c2noc(CCC(=O)N3CCN(c4cc(C)ccc4C)CC3)n2)c1	x	x	u	x	u	x	x	x	x	x	0%
O=C(Cn1nc2ccccc2n1)N/N=C/c1cc(Cl)cc([N+](=O)[O-])c1O	-23%	-1%	u	u	6%	-3%	x	x	x	x	x
COc1ccc(Nc2nc(-c3ccncc3)nc3ccccc23)cc1	x	-5%	2.9µM*	-5%	-1%	-2%	5µM*	u	u	-12%	u	ELG1 FLuc counter=4%;FLuc biochem=-7%
OC(CNc1nc(-c2cccnc2)nc2ccccc12)c1ccccc1 (centres undefined)	x	-4%	12µM*	-9%	-6%	2%	11µM*	22µM*	0%	u	u	ELG1 FLuc counter=-9%;FLuc biochem=-14%
Cc1ccc(C(=O)NC(=S)NCC(=O)c2ccccc2)cc1	25%	14%	25%	u	5%	25%	x	x	x	x	x
CC(C)c1ccc(NC(=O)C2CCC(CNS(=O)(=O)c3ccc4c(c3)CCCC(=O)N4)CC2)cc1 (centres undefined)	x	x	x	-10%	x	x	x	x	x	x	x
COc1ccc(N2CCN(C(=O)CN3C(=O)COc4ccc(S(=O)(=O)N5CCC(C)CC5)cc43)CC2)cc1	7%	x	x	-2%	x	x	x	x	x	x	x
O=C(Nc1cccc(/C=C/c2ccccn2)c1)c1ccc(-n2cncn2)cc1	x	x	3.3µM*	x	-1%	x	13µM*	u	-9%	u	u
CCOC(=O)N1CCN(C(=O)CSCC(=O)Nc2nc(-c3ccc(-c4ccccc4)cc3)cs2)CC1	-2%	u	10µM*	-16%	2.6µM*	u	x	x	x	x	16µM*	ELG1 FLuc counter=-9%;FLuc biochem=u
COCCn1c(C(C)C)nc2oc3ccccc3c(=O)c2c1=O	6%	2%	1.4µM*	0%	0%	2%	5%	11%	10%	8%	12%
CC(Sc1nc(N2CCOCC2)c2c(c1C#N)CC(C)(C)OC2)C(=O)Nc1ccccc1 (centres undefined)	3%	-2%	2.9µM*	-4%	4%	1%	1.8µM*	-11%	u	u	8%	ELG1 FLuc counter=17%;FLuc biochem=1%
COc1ccc(/C=C/C(=O)NC(=S)NNC(=O)c2c(-c3ccccc3)noc2C)cc1	-50%	1%	1%	2%	-1%	-10%	x	x	x	x	x
O=C(N/N=C/c1ccc(Cl)cc1)c1sccc1OCc1ccc(F)cc1	u	-15%	u	u	u	-11%	x	x	x	x	x
CC1=C(C(=O)OCc2ccc3c(c2)OCO3)C(c2ccc(Cl)cc2)NC(=O)N1 (centres undefined)	-35%	-22%	0.23µM*	2%	-16%	-16%	0.2µM*	0.89µM*	11%	u	u	ELG1 FLuc counter=u;FLuc biochem=3%
COc1cc(/C=N/NC(=O)Nc2cccc3nsnc23)cc(OC)c1OC	0%	1%	2.3µM*	-17%	0%	7%	1.6µM*	u	u	-10%	u
Cc1cccc(/C=C/c2onc(C)c2S(=O)(=O)N2CCC(C(=O)N3CCCCC3)CC2)c1	x	-5%	2.9µM*	0%	-7%	-8%	2.2µM*	u	u	1%	-14%
Cc1[nH]nc2ncc(C(=O)c3ccccc3O)cc12	-13%	14%	2.5µM*	1%	-17%	-1%	3.5µM*	10µM*	u	u	-8%

From PubChem BioAssay
